Records with an inconclusive call do not appear. Calls of active or inactive are those of the source. Unless noted, calls follow the shape of the dose curve; as a rule, active = well fitted curve in either direction with a large enough effect (not every such curve was filed as active); inconclusive = small, poorly fitted or top-dose-only effect, or another doubt; inactive = flat fitted curve, though single readings scatter.
Legend:
[1] = AP1 Signaling Pathway (AID 357); conditions: ME-180 AP-1-bla reporter, EGF-induced, beta-lactamase ratio, 5 h; at 7.69 µM (top of the series) unless noted;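 also: ME-180 reporter cells stimulated with EGF at its EC50 level; % is scaled to controls: 0 for no effect and ±100 for the full control effect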
Procedure, shortened: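 AP-1-bla ME-180 cells, Opti-MEM + 0.5% dialyzed FBS, plated overnight 37 °C. Cpd titration + EC50 EGF, 5 h 37 °C. CCF4 2.5 h RT; ex 405, em 460/530 ratio → %activity, AC50.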

[2] = target: Cytochrome P450 1A2 (Homo sapiens) (UniProt P05177); test: p450-cyp1a2 (AID 410; calls by dose curve; also: potency is read from the fitted curve at half-maximal effect)
Procedure, shortened: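 Human CYP1A2 (20nM) demethylated Luciferin-ME at its Km (100uM) in 100mM KPO4. After 10 min compound preincubation, NADPH regeneration ran the reaction 60 min at room temperature. Luciferin was read by luminescence, normalized to 57 uM furafylline.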

[3] = NFAT Signaling Pathway (AID 444); conditions: Jurkat NFAT-bla M1, carbachol, beta-lactamase ratio, 5 h; at 7.69 µM (top of the series) unless noted;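 also: carbachol stimulus at about its EC50 of 1 µM final; % is scaled to controls: 0 for no effect and ±100 for the full control effect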
Procedure, shortened: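 Jurkat cells carrying an NFAT-driven β-lactamase reporter and co-transfected muscarinic M1 receptor were treated with compound plus carbachol (1 uM final, an EC50 level) for 5 h at 37 °C. CCF4 loading followed for 1 h at RT; 460/530 nm ratio gave %activity.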

[4] = target: Glucocorticoid receptor (Homo sapiens) (UniProt P04150); test: GR-GFP Redistribution (AID 450;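 active = compounds whose dose series gives a full or clear partial fitted curve of increased nuclear translocation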; also: potency is read from the fitted curve at half-maximal effect); conditions: U2OS GR-GFP nuclear translocation, laser cytometry, 2 h
[5] = target: Glucocorticoid receptor (Homo sapiens) (UniProt P04150); test: GR-EFC Redistribution (AID 451; calls by dose curve; also: potency is read from the fitted curve at half-maximal effect); conditions: CHO-K1 GR-EFC translocation, beta-gal luminescence, 2 h
Procedure, shortened: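 CHO-K1 cells stably expressing nuclear-localized β-gal enzyme acceptor and GR fused C-terminally to the enzyme donor fragment; ligand-driven nuclear translocation restores β-gal by complementation. Compounds titrated up to 46 uM final, 2 h at 37 °C; luminescence read.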

[6] = target: Mitogen-activated protein kinase 10 (Mus musculus) (UniProt Q61831); test: JNK3 AlphaScreen Assay (AID 530);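 also: kinase came from lysate of stimulated human HepG2 cells; signal reports phosphorylation of biotinylated GST-cJun 1-79 at Ser73 with 10 µM ATP; % is scaled to controls: 0 for no effect and ±100 for the full control effect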
Procedure, shortened: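 JNK3 came from HepG2 lysates pre-activated with IL-1beta and TNF-alpha and phosphorylated biotinylated GST-cJun (1-79) at 10 uM ATP, pH 7.6, room temperature. Compounds were titrated. AlphaScreen signal used anti-phospho-cJun (Ser73) antibody.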

[7] = target: 3',5'-cyclic-AMP phosphodiesterase 4B (Homo sapiens) (UniProt Q07343); test: qHTS Assay for Inhibitors of PDE-IV (AID 607; active = well fitted activation curve with a large enough effect in the main read-out, with a control signal flat, not every such curve was filed as active; also: % of control where 0% means no effect)
Procedure, shortened: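 Live HEK293 cells with a modified cyclic nucleotide-gated (CNG) channel report intracellular cAMP via membrane-potential dye fluorescence (ex 535/em 590 nm). Endogenous PDE-IV was targeted. Compounds were tested at up to 22.9 uM final; RO 20-1724 100 uM served as control.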

[8] = target: Cytochrome P450 3A4 (Homo sapiens) (UniProt P08684); test: qHTS Assay for Activators of Cytochrome P450 3A4 (AID 885; active = well fitted curve in the direction sought with a large enough effect; an effect the other way counts as inactive or inconclusive; also: nearly all actives have a fitted effect of over 65% in size)
Procedure, shortened: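 Quantitative HTS format: compounds preincubated with 20nM human CYP3A4 and Luciferin-PPXE substrate at KM, reaction started by NADPH regeneration, stopped after 60 min, luciferase luminescence read 20 min later.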

[9] = target: Cytochrome P450 2C19 (Homo sapiens) (UniProt P33261); test: qHTS Assay for Inhibitors and Substrates of Cytochrome P450 2C19 (AID 899; active = well fitted curve in the direction sought with a large enough effect; an effect the other way counts as inactive or inconclusive; also: potency is read from the fitted curve at half-maximal effect; nearly all actives have a fitted effect of over 60% in size)
Procedure, shortened: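 In 50mM KPO4, the reaction held 5nM enzyme and KM-level (10uM) Luciferin-H EGE; it ran 60 min at 37C after NADPH regeneration and a 10 min compound preincubation. Luminescence values were scaled to 57uM ketoconazole as complete inhibition.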

[10] = qHTS Assay for Identification of Small Molecule Agonists for Hypoxia Response Element Signaling Pathway (AID 914; active = well fitted activation curve with a large enough effect in the signal ratio, with a control signal flat, not every such curve was filed as active; the % refers to the signal ratio; also: potency is read from the fitted curve at half-maximal effect); conditions: ME-180 (cervical carcinoma) HRE-bla reporter, beta-lactamase ratio, CoCl2, 17 h; activation: hits give high values
Procedure, shortened: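 Positive modulation of EC50 CoCl2-induced hypoxia response element signaling is measured in ME-180 cells with a beta-lactamase reporter. Compounds are titrated, incubation runs 17 hours, and %Activity derives from the blue/green ratio.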

Sequence of Glucocorticoid receptor (Homo sapiens) (P04150 whole entry, looked up, the tested form may be a part): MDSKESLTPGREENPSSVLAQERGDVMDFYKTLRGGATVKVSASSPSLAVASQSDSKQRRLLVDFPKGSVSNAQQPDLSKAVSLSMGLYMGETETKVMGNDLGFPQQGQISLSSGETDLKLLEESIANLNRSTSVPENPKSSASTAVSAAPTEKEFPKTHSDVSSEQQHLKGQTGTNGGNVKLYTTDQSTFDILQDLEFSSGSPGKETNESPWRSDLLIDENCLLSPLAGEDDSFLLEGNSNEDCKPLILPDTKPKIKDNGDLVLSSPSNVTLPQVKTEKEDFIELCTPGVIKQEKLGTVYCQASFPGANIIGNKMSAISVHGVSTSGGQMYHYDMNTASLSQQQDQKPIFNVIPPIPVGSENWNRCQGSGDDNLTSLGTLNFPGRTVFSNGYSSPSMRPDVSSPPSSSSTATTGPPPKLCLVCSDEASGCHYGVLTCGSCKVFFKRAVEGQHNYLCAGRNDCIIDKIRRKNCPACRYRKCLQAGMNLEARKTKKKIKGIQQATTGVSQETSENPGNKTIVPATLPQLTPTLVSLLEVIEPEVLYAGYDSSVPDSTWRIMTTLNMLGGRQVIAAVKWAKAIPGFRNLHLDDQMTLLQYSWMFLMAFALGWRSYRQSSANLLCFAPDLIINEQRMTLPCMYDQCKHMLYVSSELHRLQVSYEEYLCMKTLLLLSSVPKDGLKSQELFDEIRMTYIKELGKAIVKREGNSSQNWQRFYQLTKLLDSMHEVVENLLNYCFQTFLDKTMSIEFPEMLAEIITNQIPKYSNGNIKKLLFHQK
Sequence of Cytochrome P450 1A2 (Homo sapiens) (P05177 whole entry, looked up): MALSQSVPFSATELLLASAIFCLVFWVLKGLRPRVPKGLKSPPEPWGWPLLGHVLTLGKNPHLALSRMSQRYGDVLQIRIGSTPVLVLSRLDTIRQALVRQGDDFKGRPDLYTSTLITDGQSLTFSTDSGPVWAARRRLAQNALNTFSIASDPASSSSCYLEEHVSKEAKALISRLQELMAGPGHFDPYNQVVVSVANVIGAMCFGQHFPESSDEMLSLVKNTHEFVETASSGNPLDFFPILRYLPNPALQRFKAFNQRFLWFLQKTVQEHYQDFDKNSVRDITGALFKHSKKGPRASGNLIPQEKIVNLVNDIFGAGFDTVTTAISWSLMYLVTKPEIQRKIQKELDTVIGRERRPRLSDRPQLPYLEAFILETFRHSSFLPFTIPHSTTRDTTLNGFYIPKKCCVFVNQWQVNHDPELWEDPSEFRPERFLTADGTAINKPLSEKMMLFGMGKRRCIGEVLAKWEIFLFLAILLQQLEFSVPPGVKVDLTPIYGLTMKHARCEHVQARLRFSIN
Sequence of 3',5'-cyclic-AMP phosphodiesterase 4B (Homo sapiens) (Q07343 whole entry, looked up): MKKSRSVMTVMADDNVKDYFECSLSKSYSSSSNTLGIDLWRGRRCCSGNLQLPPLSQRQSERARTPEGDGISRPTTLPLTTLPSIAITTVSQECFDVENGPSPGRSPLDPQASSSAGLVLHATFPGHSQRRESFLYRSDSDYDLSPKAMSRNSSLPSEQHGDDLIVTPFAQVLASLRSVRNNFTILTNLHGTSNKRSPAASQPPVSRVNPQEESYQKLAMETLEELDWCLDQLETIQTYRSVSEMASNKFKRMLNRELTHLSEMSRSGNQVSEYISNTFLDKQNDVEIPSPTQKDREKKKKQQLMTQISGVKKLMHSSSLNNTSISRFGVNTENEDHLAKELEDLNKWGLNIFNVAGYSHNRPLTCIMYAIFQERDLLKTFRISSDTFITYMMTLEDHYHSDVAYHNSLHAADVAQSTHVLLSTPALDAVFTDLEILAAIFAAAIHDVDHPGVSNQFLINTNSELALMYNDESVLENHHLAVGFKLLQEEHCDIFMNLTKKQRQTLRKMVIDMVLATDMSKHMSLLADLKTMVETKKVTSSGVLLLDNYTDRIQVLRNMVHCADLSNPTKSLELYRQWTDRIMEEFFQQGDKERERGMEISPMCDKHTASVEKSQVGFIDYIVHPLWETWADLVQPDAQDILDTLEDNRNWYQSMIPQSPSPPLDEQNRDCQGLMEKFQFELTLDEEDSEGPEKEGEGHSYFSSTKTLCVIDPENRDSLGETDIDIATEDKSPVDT
Sequence of Cytochrome P450 2C19 (Homo sapiens) (P33261 whole entry, looked up): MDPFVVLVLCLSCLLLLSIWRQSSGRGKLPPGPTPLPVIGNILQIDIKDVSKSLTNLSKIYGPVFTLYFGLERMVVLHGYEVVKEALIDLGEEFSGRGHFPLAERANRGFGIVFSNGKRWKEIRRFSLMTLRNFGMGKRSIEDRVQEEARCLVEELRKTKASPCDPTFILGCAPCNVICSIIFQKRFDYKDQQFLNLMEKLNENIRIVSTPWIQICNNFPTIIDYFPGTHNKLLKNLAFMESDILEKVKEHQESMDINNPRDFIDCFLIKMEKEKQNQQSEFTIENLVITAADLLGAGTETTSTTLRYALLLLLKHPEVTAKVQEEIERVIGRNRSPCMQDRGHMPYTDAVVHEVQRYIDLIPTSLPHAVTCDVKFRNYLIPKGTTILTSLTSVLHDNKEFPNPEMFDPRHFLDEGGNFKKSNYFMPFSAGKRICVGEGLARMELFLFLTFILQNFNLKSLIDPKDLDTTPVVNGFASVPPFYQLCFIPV
Sequence of Cytochrome P450 3A4 (Homo sapiens) (P08684 whole entry, looked up): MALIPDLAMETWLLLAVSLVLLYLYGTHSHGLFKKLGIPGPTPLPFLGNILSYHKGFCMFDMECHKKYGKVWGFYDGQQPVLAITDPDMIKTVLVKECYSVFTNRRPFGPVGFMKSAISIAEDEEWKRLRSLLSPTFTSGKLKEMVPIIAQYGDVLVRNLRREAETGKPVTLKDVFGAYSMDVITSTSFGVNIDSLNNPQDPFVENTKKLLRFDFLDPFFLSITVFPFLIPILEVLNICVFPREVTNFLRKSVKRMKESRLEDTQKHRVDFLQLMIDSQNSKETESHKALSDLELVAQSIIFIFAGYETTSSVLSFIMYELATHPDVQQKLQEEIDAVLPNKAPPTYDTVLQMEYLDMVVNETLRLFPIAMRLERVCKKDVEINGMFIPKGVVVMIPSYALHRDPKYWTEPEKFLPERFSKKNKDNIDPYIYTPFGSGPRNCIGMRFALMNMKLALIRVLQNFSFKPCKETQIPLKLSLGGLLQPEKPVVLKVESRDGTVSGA

O=C1C(=O)c2ccccc2C(O)=C1C(C1=C(O)c2ccccc2C(=O)C1=O)c1ccc(Cl)cc1
active: Potency [2] 3.98 µM | Potency [9] 3.98 µM
inactive: activity change, negative = inhibition [1] -18% | activity change, negative = inhibition [3] -12.1% | Potency [4] > 46 µM | Potency [5] > 9.22 µM | Potency [6] | Potency [7] | Potency [8]

CCNc1ncc2nc(-c3ccccc3)c(=O)n(C3CC3)c2n1
active: Potency [2] 2.51 µM | Potency [10] 2.51 µM
inactive: activity change, negative = inhibition [1] -3.39% | activity change, negative = inhibition [3] 23.2% | Potency [4] > 9.22 µM | Potency [5] > 46 µM | Potency [6]

Source: PubChem BioAssay (NCATS)
